# Records with an inconclusive call do not appear. Calls of active or inactive are those of the source. Calls follow the shape of the dose curve; as a rule, active = well fitted inhibition curve with a large enough effect; inconclusive = small, poorly fitted or top-dose-only effect; inactive = flat fitted curve, though single readings scatter.
# Test system: NIH3T3
# Experiment: qHTS assay to identify novel small-molecules to repurpose for Merkel cell carcinoma treatment (AID 1296009); also: nearly all actives have a fitted effect of over 60% in size
# Details: MCC and control cell lines, CellTiter-Glo viability, 72 h; at 44.8 µM (top of the series) unless noted
# In short: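 Luminescence from CellTiter-Glo, read 10 min after addition at room temperature, reported viability following a 72 hr, 37 degree celsius treatment with NPC or MIPE compounds in titration; values normalized to plate controls.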
row,SMILES,outcome
1,CC1(C)CC[C@]2(C(=O)O[C@@H]3O[C@H](CO)[C@@H](O)[C@H](O)[C@H]3O)CC[C@]3(C)C(=CCC4[C@@]5(C)C[C@@H](O)[C@H](O)C(CO)(CO)C5CC[C@]43C)C2[C@@H]1O (some centres not stated),inactive [at 17.4 µM]
2,CO[C@@]12CC3[C@@H]([C@@H](O)[C@@H](OC(C)=O)C4[C@](C)(COC(C)=O)CCC[C@]34C)[C@@H](C)C1=CC(=O)O2 (some centres not stated),inactive [at 17.4 µM]
3,C[C@]12C=CC(=O)C=C1CC[C@@H]1[C@@H]2[C@@H](O)C[C@@]2(C)[C@H]1CC[C@]2(O)C(=O)COC(=O)CCC(=O)O,inactive
4,CC1CCC2C(C)(C)C(O)CCC2(C)C12Cc1c(O)cc3c(c1O2)C(N)=NC3 (configuration not stated),inactive
5,CC12CC34C=CC(=O)C(C)(CCC(=O)O)C3C(CC1C4)O2 (configuration not stated),inactive
6,O=C(O)C[C@H]1CCC(=O)[C@@H]1C/C=C\CCOC1OC(CO)C(O)C(O)C1O (some centres not stated),inactive
7,COc1cc(/C=C/CO)ccc1O[C@@H]1O[C@H](CO)[C@@H](O)[C@H](O)[C@H]1O,inactive
8,COc1ccc([C@H]2Cc3cccc(O)c3C(=O)O2)cc1,inactive
9,CC(=O)OC(C)OC(=O)C(C)c1ccc(-c2ccccc2)c(F)c1 (configuration not stated),inactive
10,CC1OC(O[C@H]2[C@@H](O)C[C@@]3(C)C([C@H](O)C[C@]4(C)C3CC=C3C5CC(C)(C)CC[C@]5(C(=O)OC5OC(CO)C(O)C(O)C5OC5OCC(OC6OCC(OC7OCC(O)C(O)C7O)C(O)C6O)C(OC6OCC(O)(CO)C6O)C5O)CC[C@]34C)[C@]2(C)CO)C(O)C(O)C1O (some centres not stated),inactive [at 9.27 µM]
11,C/C=C/C1=CC2=CC(=O)C(C)(O)C(OC(=O)c3c(C)cc(O)cc3O)C2CO1 (configuration not stated),inactive
12,OC[C@H]1O[C@@H](Oc2cc(O)cc(/C=C/c3ccc(O)cc3)c2)[C@H](O)[C@@H](O)[C@@H]1O,inactive
13,c1ccc(C(OC2CCN(CCCc3nn[nH]n3)CC2)c2ccccc2)cc1,inactive
14,N[C@H]1C[C@H]1c1ccc(-c2cccc(O)c2)cc1,inactive
15,NCCOCCOCCNC(=O)Cc1ccc(Nc2nc(NCc3ccc(F)cc3)nc(NCC3CCCCC3)n2)cc1,inactive
16,COc1cc(-c2cccc(O)c2)cc2c1OCO2,inactive
17,CCC[C@@H]1C[C@@H](C(=O)N[C@@H]([C@H]2O[C@H](SC)[C@H](OP(=O)(O)O)[C@@H](O)[C@H]2O)[C@H](C)Cl)N(C)C1,inactive [at 17.4 µM]
18,CCCC(N[C@@H](C)C(=O)N1[C@H](C(=O)O)C[C@@H]2CCCC[C@@H]21)C(=O)OCC (some centres not stated),inactive
19,C=CC(C)(C)C12CC3C(=O)NC(Cc4cnc[nH]4)C(=O)N3C1Nc1ccccc12 (configuration not stated),inactive
20,CC1OC(OC2C(C)OC(OC3C(OC(=O)/C=C/c4ccc(O)cc4)C(CO)OC(OC4(COC(=O)/C=C/c5ccc(O)cc5)OC(CO)C(O)C4O)C3OC3OCC(O)(CO)C3O)C(O)C2O)C(O)C(O)C1O (configuration not stated),inactive [at 9.27 µM]
21,CC1CCC2(C(=O)OC3OC(COC4OC(CO)C(O)C(O)C4O)C(O)C(O)C3O)CCC3(C)C(=CCC4C5(C)CCC(O)C(C)(C(=O)O)C5CCC43C)C2C1(C)O (configuration not stated),inactive [at 9.27 µM]
22,CC(C)=CC/C=C(/C)[C@H]1CC[C@]2(C)[C@@H]1[C@H](O)CC1[C@@]3(C)CC[C@H](O)C(C)(C)[C@@H]3[C@@H](O[C@@H]3O[C@H](CO)[C@@H](O)[C@H](O)[C@H]3O[C@@H]3O[C@@H](C)[C@H](O)[C@@H](O)[C@H]3O)C[C@]12C (some centres not stated),inactive [at 17.4 µM]
23,COc1cc(C2c3cc(O)c(OC)cc3CC(CO)C2CO)ccc1O (configuration not stated),inactive
24,CC/C=C\C[C@H]1C(=O)C=C[C@@H]1CCCCCCCC(=O)O,inactive
25,CC1=CCC2C(C)(CO)CCCC2(CO)C1CO (configuration not stated),inactive
26,C[C@@H]1O[C@@H](O[C@@H]2[C@@H](O)[C@@H](O)[C@H](O[C@@H]3[C@@H](O)[C@@H](O[C@]4(CO)O[C@H](CO)[C@@H](O)[C@@H]4OC(=O)/C=C/c4ccc(O)cc4)O[C@H](CO)[C@H]3OC(=O)/C=C/c3ccc(O)cc3)O[C@H]2C)[C@H](O)[C@H](O)[C@H]1O,inactive [at 9.27 µM]
27,CC(=O)OCC(=O)O[C@@H]1[C@H]2[C@@H](OC(=O)c3ccccc3)[C@@H](C)C[C@]2(O)[C@H](OC(C)=O)C2(C)[C@H]3CC(C)(C)C(=O)[C@@H]3CC1(OC(C)=O)[C@@H]2OC(C)=O (some centres not stated),inactive [at 17.4 µM]
